# Results from PubChem BioAssay (Tox21).
# Values without a mark were called inactive. Results filed as inconclusive are left out. Where a call stands in place of a potency, no number is given. Activity calls are given as the source filed them. Unless noted, calls follow the shape of the dose curve; as a rule, active = well fitted curve in the direction sought with a large enough effect in the repeat runs; inconclusive = weak or mixed curves; inactive = no such curve, though single readings can be large; an effect the other way counts as inactive or inconclusive.
# Key:
# [1] = qHTS assay to identify small molecule agonists of the estrogen receptor alpha (ER-alpha) signaling pathway in the presence of an antagonist - cell viability counter screen (AID 1259386); settings: VM7Luc4E2 viability, CellTiter-Fluor fluorescence, 22 h; series mostly up to 92.4 µM;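 also: cells exposed to compounds for 22 h at 37 °C before the viability read; nearly all actives have a fitted effect of over 30% in size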; also: potency is read from the fitted curve at half-maximal effect
# In short: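 VM7Luc4E2 cells (endogenous full-length ER-alpha, 4×ERE-luciferase) were held 5 days in phenol red-free medium with 10% charcoal-stripped FBS, plated, then given 10.0nM ICI-182,780 and compounds at 15 concentrations for 22hr at 37C; viability read by CellTiter-Fluor fluorescence.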
# [2] = target: Progesterone receptor (Homo sapiens) (UniProt P06401); experiment: qHTS assay to identify small molecule agonists of the progesterone receptor (PR) signaling pathway (AID 1346784; calls by dose curve; also: nearly all actives have a fitted effect of over 30% in size); settings: PR-UAS-bla HEK293T, beta-lactamase FRET ratio, 16 h; series mostly up to 92.4 µM
# In short: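 PR-UAS-bla HEK 293T cells carrying a UAS-driven beta-lactamase reporter were seeded in medium with 2% charcoal-stripped FBS, preincubated 6 hr at 37C, then exposed to compounds in DMSO for 16 hr; agonism was read by LiveBLAzer B/G FRET fluorescence.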
# [3] = target: Progesterone receptor (Homo sapiens) (UniProt P06401); experiment: qHTS assay to identify small molecule antagonists of the progesterone receptor (PR) signaling pathway (AID 1346795; active = well fitted inhibition curve with a large enough effect in the signal ratio in the repeat runs, not every such curve was filed as active; the % refers to the signal ratio; also: potency is read from the fitted curve at half-maximal effect); settings: PR-UAS-bla HEK293T, beta-lactamase FRET ratio, 16 h; series mostly up to 92.4 µM
# In short: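 PR-UAS-bla HEK293T cells carrying a UAS-driven beta-lactamase reporter were plated in medium with 2% charcoal-stripped FBS and rested 6 hr at 37C. Compounds were added with 1 nM R5020 (final) for 16 hr, then FRET substrate loaded 2 hr at room temperature.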
# [4] = qHTS assay to identify small molecule antagonists of the progesterone receptor (PR) signaling pathway - cell viability counter screen (AID 1346798); settings: PR-UAS-bla HEK293T viability, CellTiter-Glo luminescence, 16 h; series mostly up to 92.4 µM; also: nearly all actives have a fitted effect of over 50% in size; also: potency is read from the fitted curve at half-maximal effect
# In short: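 PR-UAS-bla HEK293T cells in medium with 2% charcoal-stripped FBS were treated with compounds plus R5020 for 16 hr at 37C. Cell viability was then read by CellTiter-Glo luminescence after 30 min at room temperature in the same wells.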
# [5] = qHTS assay to identify small molecule agonists of the progesterone receptor (PR) signaling pathway - cell viability counter screen (AID 1346799; calls by dose curve; also: nearly all actives have a fitted effect of over 45% in size); settings: PR-UAS-bla HEK293T viability, CellTiter-Glo luminescence, 16 h; series mostly up to 92.4 µM
# In short: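 PR-UAS-bla HEK293T cells, 3,000 per well in medium with 2% charcoal-stripped FBS, were preincubated 6 hr at 37C, then exposed to compounds for 16 hr; viability was read as CellTiter-Glo luminescence after 30 min at room temperature.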
# [6] = qHTS assay to identify small molecule antagonists of the TGF-beta/Smad signaling pathway - cell viability counter screen (AID 1346824); settings: SBE-bla HEK293T viability, CellTiter-Glo luminescence; series mostly up to 76.8 µM; also: nearly all actives have a fitted effect of over 50% in size
# In short: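 Cytotoxicity counter-screen run in the same wells as the beta-lactamase Smad reporter read: CellTiter-Glo luminescence after 30 min at room temperature. HEK 293T SBE-bla cells had 5 hr compound exposure at 37 C with TGF-beta1 (0.25 ng/mL stock).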
# [7] = qHTS assay to identify small molecule agonists of the TGF-beta/Smad signaling pathway - cell viability counter screen (AID 1346829); settings: SBE-bla HEK293T viability, CellTiter-Glo luminescence, 5 h; series mostly up to 76.8 µM; also: top concentration of the series differs between compounds; nearly all actives have a fitted effect of over 45% in size
# In short: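 Same-well cytotoxicity: CellTiter-Glo added after the 2 hr room-temperature beta-lactamase substrate step, luminescence measured 30 min later; cells had 5 hr of compound at 37 C.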
# [8] = target: Thyrotropin-releasing hormone receptor (Homo sapiens) (UniProt P34981); experiment: qHTS assay to identify small molecule antagonists of the thyrotropin-releasing hormone receptor (TRHR) signaling pathway (AID 1346877; active = well fitted inhibition curve with a large enough effect in the repeat runs, not every such curve was filed as active); settings: TRHR-HEK293, TRH-induced calcium fluorescence, antagonist mode; series mostly up to 51.3 µM
# In short: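 TRHR-expressing HEK293 cells were seeded, cultured 18 h at 37 °C, then loaded with calcium dye for 2 h. Compounds were pre-incubated 5 min at room temperature before 1 nM TRH (final) was added, and kinetic fluorescence was recorded for 3 min.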
# [9] = target: Thyrotropin-releasing hormone receptor (Homo sapiens) (UniProt P34981); experiment: qHTS assay to identify small molecule agonists of the thyrotropin-releasing hormone receptor (TRHR) signaling pathway (AID 1346891; calls by dose curve); settings: TRHR-HEK293 calcium fluorescence, agonist mode; series mostly up to 57.6 µM
# In short: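 TRHR-expressing HEK293 cells were plated 18 h at 37 °C/5% CO2, loaded with calcium dye 2 h at 37 °C, then given compound in DMSO; fluorescence was read kinetically for 3 min at 1 s intervals.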
# [10] = qHTS assay to identify small molecule agonists of the TGF-beta/Smad signaling pathway (AID 1346859; active = well fitted activation curve with a large enough effect in the signal ratio in the repeat runs, not every such curve was filed as active; the % refers to the signal ratio); settings: SBE-bla HEK293T, TGF-beta/Smad beta-lactamase reporter, 5 h; series mostly up to 76.8 µM
# In short: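 HEK 293T cells stably carrying a beta-lactamase reporter driven by the Smad binding element were seeded overnight, exposed to DMSO-dissolved compounds for 5 hr at 37 C, 5% CO2, then loaded with FRET substrate for 2 hr at room temperature.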
# Progesterone receptor (Homo sapiens), sequence (P06401 whole entry, looked up): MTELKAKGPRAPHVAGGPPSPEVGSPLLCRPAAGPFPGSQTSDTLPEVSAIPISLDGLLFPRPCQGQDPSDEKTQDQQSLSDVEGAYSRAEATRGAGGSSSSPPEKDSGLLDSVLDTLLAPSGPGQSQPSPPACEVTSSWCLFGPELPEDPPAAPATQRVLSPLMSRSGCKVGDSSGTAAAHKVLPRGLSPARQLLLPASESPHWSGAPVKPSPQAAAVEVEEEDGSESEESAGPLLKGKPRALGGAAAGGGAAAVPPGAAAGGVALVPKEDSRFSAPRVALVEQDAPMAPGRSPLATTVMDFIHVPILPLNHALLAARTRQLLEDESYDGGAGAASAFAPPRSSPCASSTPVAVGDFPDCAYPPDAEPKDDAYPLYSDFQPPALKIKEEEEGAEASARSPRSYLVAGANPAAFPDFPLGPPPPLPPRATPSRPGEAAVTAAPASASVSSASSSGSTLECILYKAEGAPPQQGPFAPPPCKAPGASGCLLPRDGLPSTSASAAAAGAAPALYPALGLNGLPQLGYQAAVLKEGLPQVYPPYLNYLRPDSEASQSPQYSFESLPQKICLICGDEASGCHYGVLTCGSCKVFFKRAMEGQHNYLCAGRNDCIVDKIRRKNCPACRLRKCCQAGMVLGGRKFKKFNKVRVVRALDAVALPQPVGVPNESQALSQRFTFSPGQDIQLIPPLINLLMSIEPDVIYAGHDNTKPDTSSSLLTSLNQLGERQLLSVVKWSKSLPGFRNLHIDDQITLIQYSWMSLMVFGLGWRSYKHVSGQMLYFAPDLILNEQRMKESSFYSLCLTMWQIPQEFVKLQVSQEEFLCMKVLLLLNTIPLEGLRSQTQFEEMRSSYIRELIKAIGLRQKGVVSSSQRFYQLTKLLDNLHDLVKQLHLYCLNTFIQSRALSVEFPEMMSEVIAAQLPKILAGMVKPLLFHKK
# Thyrotropin-releasing hormone receptor (Homo sapiens), sequence (P34981 whole entry, looked up): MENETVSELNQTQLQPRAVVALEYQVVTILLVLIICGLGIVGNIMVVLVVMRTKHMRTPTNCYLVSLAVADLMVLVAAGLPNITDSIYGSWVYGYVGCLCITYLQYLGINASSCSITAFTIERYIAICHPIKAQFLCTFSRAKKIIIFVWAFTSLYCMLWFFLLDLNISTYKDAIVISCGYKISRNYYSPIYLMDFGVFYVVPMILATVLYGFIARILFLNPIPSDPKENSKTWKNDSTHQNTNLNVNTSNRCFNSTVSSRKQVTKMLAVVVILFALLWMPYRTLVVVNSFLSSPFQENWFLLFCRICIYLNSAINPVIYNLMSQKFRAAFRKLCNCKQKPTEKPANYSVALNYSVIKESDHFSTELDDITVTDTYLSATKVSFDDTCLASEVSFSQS
Compound,Potency [1],Potency [2],Potency [3],Potency [4],Potency [5],Potency [6],outcome [7],outcome [8],Potency [9],Potency [10]
CCN(CC)CCNC(=O)c1cc(Br)c(N)cc1OC,inactive,inactive,inactive,inactive,inactive,inactive,inactive,inactive,inactive,–
CCOC(=O)C(=O)CCc1ccccc1,inactive,inactive,inactive,inactive,inactive,inactive,inactive,inactive,inactive,inactive
CC(=O)c1cccc([N+](=O)[O-])c1,inactive,inactive,inactive,inactive,inactive,inactive,inactive,inactive,inactive,inactive
O=C(O)c1ccccc1Cl,inactive,inactive,inactive,inactive,inactive,inactive,inactive,inactive,inactive,–
Cc1ccc(C(C)OC(=O)C2(C)CCC(C(=O)O)C2(C)C)cc1 (stereo unspecified),inactive,inactive,inactive,inactive,inactive,inactive,inactive,–,–,inactive
CC1CCC(=O)C1=O (stereo unspecified),inactive,inactive,inactive,inactive,inactive,inactive,inactive,–,–,inactive
CC1=CC=C(C(C)C)CC1,inactive,inactive,inactive,inactive,inactive,inactive,inactive,–,–,–
COC(C)OC,inactive,inactive,inactive,inactive,inactive,inactive,inactive,inactive,inactive,inactive
CCC(C)(C)CC,inactive,inactive,inactive,inactive,inactive,inactive,inactive,–,–,inactive
Cc1ccc(N=Nc2c(O)c(C(=O)O)cc3ccccc23)c(S(=O)(=O)O)c1,23.6 µM (active),inactive,inactive,inactive,inactive,inactive,inactive,inactive,inactive,inactive
O=[N+]([O-])c1ccc(NCCO)c(OCCO)c1,27.3 µM (active),inactive,inactive,inactive,inactive,inactive,inactive,inactive,inactive,inactive
O=C1c2ccccc2S(=O)(=O)N1CCCCN1CCN(c2ncccn2)CC1,inactive,inactive,inactive,inactive,inactive,inactive,inactive,inactive,inactive,inactive
O=C1[C@H]2CCCC[C@H]2C(=O)N1CCCCN1CCN(c2nsc3ccccc23)CC1,29.8 µM (active),inactive,inactive,inactive,inactive,inactive,inactive,inactive,inactive,inactive
C[N+]1(CC2COC(c3ccccc3)(C3CCCCC3)O2)CCCCC1 (stereo unspecified),inactive,inactive,inactive,inactive,inactive,inactive,inactive,–,–,inactive
CCOC(=O)Cc1cccc2ccccc12,inactive,inactive,inactive,inactive,inactive,–,inactive,inactive,inactive,–
CCCn1cnc2c1c(=O)n(CCCCC(C)=O)c(=O)n2C,inactive,inactive,inactive,inactive,–,inactive,inactive,inactive,inactive,inactive
O=C1CCC(=O)O1,inactive,inactive,inactive,inactive,inactive,inactive,inactive,inactive,inactive,–
CCCCC(CC)COC(=O)CCCCCCCCC(=O)OCC(CC)CCCC (stereo unspecified),inactive,inactive,inactive,inactive,–,inactive,inactive,inactive,inactive,inactive
CCOC(=O)C(O)c1ccccc1 (stereo unspecified),inactive,inactive,inactive,inactive,inactive,–,inactive,inactive,inactive,inactive
C/C=C(/C(=C/C)c1ccc(OC(C)=O)cc1)c1ccc(OC(C)=O)cc1,inactive,inactive,8.41 µM (active),inactive,–,inactive,inactive,inactive,inactive,inactive
CN(C)CCN(Cc1ccsc1)c1ccccn1,inactive,inactive,inactive,inactive,–,inactive,inactive,inactive,inactive,inactive
CCCCCCCCCCCCCCCCCCOS(=O)(=O)O,inactive,inactive,inactive,54.5 µM (active),–,inactive,inactive,inactive,inactive,inactive
C[Si](C)(CCCN)O[Si](C)(C)CCCN,inactive,inactive,inactive,inactive,inactive,–,inactive,inactive,inactive,–
